Results taken from PubChem BioAssay (NCI).
This is part of a sample that, as a whole, favours compounds with a hit. Of some 79,000 tested, about 15% had one in any assay. Activity calls are given as the source filed them. No stated cut-off is given here; in the data, active means growth inhibition above about 70%; inactive means the rest.

Legend:
[1] = NCI Yeast Anticancer Drug Screen. Data for the rad50 strain (AID 155);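 further: 0% = growth of vehicle-only cultures of the same strain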; settings: S. cerevisiae rad50 strain growth inhibition, active compounds read high
Procedure, shortened: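 Compounds were tested on a yeast strain with an engineered DNA damage repair alteration; the reported value is growth inhibition normalised to vehicle treatment.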

[2] = NCI Yeast Anticancer Drug Screen. Data for the mec2-1 strain (AID 157); settings: S. cerevisiae mec2-1 strain, active compounds read high
Procedure, shortened: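 Strain: mec2-1 (DNA repair/cell cycle alteration). Compound exposure, then growth measured; inhibition expressed relative to vehicle.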

[3] = NCI Yeast Anticancer Drug Screen. Data for the sgs1 mgt1 strain (AID 161);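 further: 0% = growth of cultures given vehicle only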; settings: S. cerevisiae sgs1 mgt1 strain, active compounds read high
Procedure, shortened: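 Read-out: growth inhibition vs vehicle controls. Cells: mutant yeast strain deficient in DNA damage repair.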

[4] = NCI Yeast Anticancer Drug Screen. Data for the cln2 rad14 strain (AID 165);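 further: 0% = growth equal to vehicle treated cultures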; settings: S. cerevisiae cln2 rad14 strain, active compounds read high
Procedure, shortened: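 Compounds are applied to the cln2 rad14 yeast strain, and growth is then compared with that of vehicle-treated cultures to give inhibition.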

[5] = NCI Yeast Anticancer Drug Screen. Data for the bub3 strain (AID 167); settings: S. cerevisiae bub3 mutant strain, active compounds read high
Procedure, shortened: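 Growth of a checkpoint-deficient yeast mutant is measured after compound exposure. Values represent inhibition relative to vehicle.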

[6] = NCI Yeast Anticancer Drug Screen. Data for the mlh1 rad18 strain (AID 175); settings: S. cerevisiae mlh1 rad18 strain growth inhibition, active compounds read high
Procedure, shortened: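 Read-out is yeast growth inhibition, calculated against vehicle-only controls. The compound was applied to a strain engineered with DNA damage repair alterations.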

[7] = at 5.0 µM (retest, dose inferred, filed as 0.5)
[8] = at 50.0 µM (retest, dose inferred, filed as 5.0)

Measured: growth inhibition

CN(C)[C@@H]1C(=O)C(C(=O)NCNc2nc3n[nH]nc3c(=O)[nH]2)=C(O)[C@@]2(O)C(=O)C3=C(O)c4c(O)cccc4[C@@](C)(O)[C@H]3C[C@@H]12
inactive: [1]; [7] -1% | [1]; [8] 9% | [1]; at 50.0 µM -5.65% | [2]; [7] -4% | [2]; [8] 6% | [2]; at 50.0 µM 11.2% | [3]; [7] -7% | [3]; [8] 3% | [3]; at 50.0 µM -7% | [4]; [7] 1% | [4]; [8] -8% | [4]; at 50.0 µM 11.6% | [5]; [7] 7% | [5]; [8] 14% | [5]; at 50.0 µM -10.6% | [6]; [7] 1% | [6]; [8] 4% | [6]; at 50.0 µM -4.9%

COC(=O)C1(OC(=O)CCC(=O)O)C(=O)NC2=C1C(=O)c1ccccc1C2=O (stereo not given)
active: [1]; at 50.0 µM 75.8%
inactive: [1]; [7] 1% | [1]; [8] 9% | [2]; [7] 2% | [2]; [8] -58% | [2]; at 50.0 µM 12% | [3]; [7] 2% | [3]; [8] 13% | [3]; at 50.0 µM 47.8% | [4]; [7] 2% | [4]; [8] 6% | [4]; at 50.0 µM 38.5% | [5]; [7] -42% | [5]; [8] 16% | [5]; at 50.0 µM 32.9% | [6]; [7] 1% | [6]; [8] 17% | [6]; at 50.0 µM 47.2%

COc1ccc2c(c1)CCCN2CCCCCCCN1CCCCC1
active: [1]; at 50.0 µM 72.5% | [3]; [8] 73% | [3]; at 50.0 µM 77.1% | [4]; at 50.0 µM 90.2% | [5]; at 50.0 µM 83.5% | [6]; [8] 73%
inactive: [1]; [7] 13% | [1]; [8] 49% | [2]; [7] 16% | [2]; [8] 34% | [2]; at 50.0 µM 45.5% | [3]; [7] 26% | [4]; [7] 22% | [4]; [8] 58% | [5]; [7] 34% | [5]; [8] 64% | [6]; [7] 32% | [6]; at 50.0 µM 63.1%

CC(C)CCCC(=O)CCCCCCC(=O)CCN(O)C(=O)C(N)CO (stereo not given)
active: [1]; [7] 98% | [1]; [8] 98% | [1]; at 50.0 µM 92.9% | [2]; [7] 99% | [2]; [8] 99% | [2]; at 50.0 µM 93.5% | [3]; [7] 98% | [3]; [8] 99% | [3]; at 50.0 µM 94.2% | [4]; [7] 96% | [4]; [8] 97% | [4]; at 50.0 µM 90.5% | [5]; [7] 99% | [5]; [8] 98% | [5]; at 50.0 µM 93.4% | [6]; [7] 98% | [6]; [8] 98% | [6]; at 50.0 µM 92%

CCN(CC)C(=O)N1CCN(c2cccc(Cl)c2)CC1
inactive: [1]; [7] 4% | [1]; [8] 58% | [2]; [7] 0% | [3]; [7] 5% | [4]; [7] 1% | [4]; [8] 50% | [5]; [7] 4% | [6]; [7] 2%
active: [1]; at 50.0 µM 74% | [2]; [8] 84% | [2]; at 50.0 µM 91.2% | [3]; [8] 85% | [3]; at 50.0 µM 90.2% | [4]; at 50.0 µM 93% | [5]; [8] 73% | [5]; at 50.0 µM 85.7% | [6]; [8] 76% | [6]; at 50.0 µM 90.6%

N#Cc1c(Cl)nnc(-c2ccccc2)c1-c1ccccc1
active: [1]; [8] 81% | [1]; at 50.0 µM 89.3% | [2]; [8] 84% | [2]; at 50.0 µM 92.2% | [3]; [8] 83% | [3]; at 50.0 µM 92.8% | [4]; at 50.0 µM 93.8% | [5]; [8] 91% | [5]; at 50.0 µM 93.5% | [6]; [8] 91% | [6]; at 50.0 µM 93.6%
inactive: [1]; [7] 6% | [2]; [7] 8% | [3]; [7] -8% | [4]; [7] -1% | [4]; [8] 66% | [5]; [7] 1% | [6]; [7] 4%

O=S(Nc1ccccc1Br)c1ccccc1 (stereo not given)
inactive: [1]; [7] -4% | [1]; [8] 10% | [1]; at 50.0 µM 22.2% | [2]; [7] -2% | [2]; [8] 16% | [2]; at 50.0 µM 24.1% | [3]; [7] -3% | [3]; [8] 21% | [3]; at 50.0 µM 59.2% | [4]; [7] 1% | [4]; [8] 12% | [4]; at 50.0 µM -3.25% | [5]; [7] -4% | [5]; [8] 34% | [5]; at 50.0 µM 16.9% | [6]; [7] -4% | [6]; [8] 45% | [6]; at 50.0 µM 44.8%

O=C(COC(=O)C(c1ccccc1)c1ccccc1)c1ccc(Br)cc1
active: [5]; at 50.0 µM 88%
inactive: [1]; [7] -2% | [1]; [8] 28% | [1]; at 50.0 µM 45.9% | [2]; [7] -1% | [2]; [8] 23% | [2]; at 50.0 µM 11% | [3]; [7] 0% | [3]; [8] 35% | [3]; at 50.0 µM -4.25% | [4]; [7] -5% | [4]; [8] 28% | [4]; at 50.0 µM 11.1% | [5]; [7] 10% | [5]; [8] 62% | [6]; [7] -1% | [6]; [8] 27% | [6]; at 50.0 µM 20.9%

CC1=NOC(=O)C1N=Nc1ccc(Br)cc1C (stereo not given)
active: [1]; [7] 99% | [1]; [8] 95% | [1]; at 50.0 µM 93% | [2]; [7] 100% | [2]; [8] 96% | [2]; at 50.0 µM 94.6% | [3]; [7] 99% | [3]; [8] 94% | [3]; at 50.0 µM 94.8% | [4]; [7] 99% | [4]; [8] 94% | [4]; at 50.0 µM 92.8% | [5]; [7] 99% | [5]; [8] 96% | [5]; at 50.0 µM 94.5% | [6]; [7] 99% | [6]; [8] 94% | [6]; at 50.0 µM 90.5%

O=C1C=CC(=C(c2ccccc2)c2ccc(O)cc2)C=C1
active: [1]; [8] 75% | [2]; [8] 72% | [2]; at 50.0 µM 80.3% | [4]; [8] 76% | [5]; [8] 92% | [5]; at 50.0 µM 92.2% | [6]; [8] 86% | [6]; at 50.0 µM 81%
inactive: [1]; [7] -5% | [1]; at 50.0 µM 31.3% | [2]; [7] -8% | [3]; [7] -5% | [3]; [8] -27% | [3]; at 50.0 µM 65.3% | [4]; [7] -7% | [4]; at 50.0 µM 27.6% | [5]; [7] -8% | [6]; [7] 2%
